The record followed here is ChEMBL document CHEMBL3988442, “University of Dundee, Small-Polar-MMV Screening Library” (2021).

SMILES strings stand for the structures. For some of these results: Measured potencies and affinities stand elsewhere.

Parameters in all cases: scale not given: direction of the effect not stated beside the values
Assay [1] has as its target Protein translocase subunit SecA (Escherichia coli (strain K12)) (UniProt P10408). As to the kind of experiment: Assay to Identify E. coli SecA ATPase Inhibitors. In kind it is functional. The conditions noted are these: 30 µM.
For assay [2], the target named is T1, Ubiquitin-activating enzyme e1, putative (Leishmania donovani (strain BPK282A1)) (UniProt E9BSI1).
T1 sequence (whole entry): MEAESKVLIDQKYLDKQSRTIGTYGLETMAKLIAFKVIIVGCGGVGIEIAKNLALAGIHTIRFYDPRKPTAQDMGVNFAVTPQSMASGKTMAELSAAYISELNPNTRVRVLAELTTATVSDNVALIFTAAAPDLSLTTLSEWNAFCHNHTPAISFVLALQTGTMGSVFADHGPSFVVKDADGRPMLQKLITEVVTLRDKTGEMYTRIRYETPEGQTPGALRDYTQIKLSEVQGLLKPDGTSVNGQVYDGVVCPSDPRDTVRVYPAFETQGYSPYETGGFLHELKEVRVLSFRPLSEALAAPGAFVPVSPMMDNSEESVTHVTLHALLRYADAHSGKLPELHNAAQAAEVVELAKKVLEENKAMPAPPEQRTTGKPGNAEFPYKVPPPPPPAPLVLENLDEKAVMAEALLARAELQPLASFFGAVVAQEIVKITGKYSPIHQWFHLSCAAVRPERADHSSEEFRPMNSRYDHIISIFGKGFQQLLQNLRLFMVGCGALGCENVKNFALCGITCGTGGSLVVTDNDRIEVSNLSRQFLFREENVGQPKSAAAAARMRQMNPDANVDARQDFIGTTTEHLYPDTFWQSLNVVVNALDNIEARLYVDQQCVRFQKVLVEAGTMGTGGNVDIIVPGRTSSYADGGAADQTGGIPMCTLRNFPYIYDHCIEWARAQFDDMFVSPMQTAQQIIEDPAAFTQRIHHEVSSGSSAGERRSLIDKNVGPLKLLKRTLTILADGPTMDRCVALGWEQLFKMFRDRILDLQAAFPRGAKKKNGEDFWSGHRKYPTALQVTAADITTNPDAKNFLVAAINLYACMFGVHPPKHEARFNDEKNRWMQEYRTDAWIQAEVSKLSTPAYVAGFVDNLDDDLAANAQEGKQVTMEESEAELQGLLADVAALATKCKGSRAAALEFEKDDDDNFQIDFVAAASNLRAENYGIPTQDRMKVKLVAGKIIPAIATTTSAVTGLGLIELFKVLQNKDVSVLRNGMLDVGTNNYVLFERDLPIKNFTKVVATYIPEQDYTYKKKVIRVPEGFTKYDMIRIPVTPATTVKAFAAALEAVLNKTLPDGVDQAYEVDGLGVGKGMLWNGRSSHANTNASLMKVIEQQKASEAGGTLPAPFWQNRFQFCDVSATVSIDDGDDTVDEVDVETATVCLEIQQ
Nature of the assay: Leishmania donovani Ubiquitin Activating Enzyme (LdE1). It counts as functional. The settings on record: 30 µM.

For assay [3], the target named is AMP-activated protein kinase, AMPK (Homo sapiens) (UniProt P54646+O43741+P54619+Q9UGJ0+Q9Y478+Q13131+Q9UGI9). Nature of the assay: AMP-dependent Kinase enzyme assay. An in vitro enzyme assay that detects ADP turnover that is directly proportional to AMPK activity. This uses naive AMPK that is activated during the assay with MK-8722. The settings on record: 30 µM. In kind it is functional.

The target of assay [4] is Sialic acid-binding Ig-like lectin 9 (Homo sapiens) (UniProt Q9Y336). Nature of the assay: Hs-Siglec9 ALPHAscreen SOP 20170721. The settings on record: 10 µM.
The next assay has as its system Trypanosoma cruzi. Nature of the assay: Trypanosoma cruzi phosphomannomutase and mannose-1-phosphate guanylyltransferase assay. In kind it is functional. The conditions noted are these: 10 µM.
For assay [5], the target named is T2, Arginase-2, mitochondrial (Homo sapiens) (UniProt P78540).
T2 sequence (whole entry): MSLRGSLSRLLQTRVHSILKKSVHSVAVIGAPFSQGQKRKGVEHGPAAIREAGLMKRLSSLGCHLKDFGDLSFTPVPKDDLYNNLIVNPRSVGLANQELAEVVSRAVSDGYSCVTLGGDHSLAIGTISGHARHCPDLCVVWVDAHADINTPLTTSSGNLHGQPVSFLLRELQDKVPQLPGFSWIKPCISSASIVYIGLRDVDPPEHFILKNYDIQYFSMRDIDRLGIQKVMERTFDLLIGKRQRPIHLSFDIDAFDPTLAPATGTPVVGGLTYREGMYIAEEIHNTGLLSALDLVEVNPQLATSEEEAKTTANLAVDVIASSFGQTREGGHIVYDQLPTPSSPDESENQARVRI
As to the kind of experiment: in vitro enzyme assay to detect the production of urea directly proportional to the activity of Arginase II. Also: in the data most compounds retested in dose-response had high values. In kind it is functional. The conditions noted are these: 33.3 µM.

Assay [6] concerns the target T3, Proteasome subunit beta (Trypanosoma cruzi) (UniProt O96673).
T3 sequence (whole entry): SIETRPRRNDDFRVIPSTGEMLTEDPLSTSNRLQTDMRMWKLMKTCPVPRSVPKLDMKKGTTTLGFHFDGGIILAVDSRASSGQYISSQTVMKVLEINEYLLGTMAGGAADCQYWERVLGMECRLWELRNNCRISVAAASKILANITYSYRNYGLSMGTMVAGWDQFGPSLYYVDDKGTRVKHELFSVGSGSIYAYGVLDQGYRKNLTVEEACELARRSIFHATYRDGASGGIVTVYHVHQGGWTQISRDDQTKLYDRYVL
As to the kind of experiment: Trypanosoma cruzi proteasome chymotrypsin-like activity (TcProtChymo) assay. Also: in the data most compounds retested in dose-response had high values. It counts as functional. The conditions noted are these: 9.37 µM.

The next assay is filed under the species Homo sapiens. Nature of the assay: To identify inhibition of the IFN signalling (Jak-Stat) pathway via expression of an eGFP reporter gene under the control of an IFN-stimulated response element (ISRE) containing MxA promoter. In kind it is functional. The conditions noted are these: 30 µM. (In general: A reporter such as luciferase makes a cellular process visible.)

Assay [7] addresses T4, Tyrosyl-tRNA synthetase, putative (Trypanosoma cruzi (strain CL Brener)) (UniProt Q4DSP6).
T4 sequence (whole entry): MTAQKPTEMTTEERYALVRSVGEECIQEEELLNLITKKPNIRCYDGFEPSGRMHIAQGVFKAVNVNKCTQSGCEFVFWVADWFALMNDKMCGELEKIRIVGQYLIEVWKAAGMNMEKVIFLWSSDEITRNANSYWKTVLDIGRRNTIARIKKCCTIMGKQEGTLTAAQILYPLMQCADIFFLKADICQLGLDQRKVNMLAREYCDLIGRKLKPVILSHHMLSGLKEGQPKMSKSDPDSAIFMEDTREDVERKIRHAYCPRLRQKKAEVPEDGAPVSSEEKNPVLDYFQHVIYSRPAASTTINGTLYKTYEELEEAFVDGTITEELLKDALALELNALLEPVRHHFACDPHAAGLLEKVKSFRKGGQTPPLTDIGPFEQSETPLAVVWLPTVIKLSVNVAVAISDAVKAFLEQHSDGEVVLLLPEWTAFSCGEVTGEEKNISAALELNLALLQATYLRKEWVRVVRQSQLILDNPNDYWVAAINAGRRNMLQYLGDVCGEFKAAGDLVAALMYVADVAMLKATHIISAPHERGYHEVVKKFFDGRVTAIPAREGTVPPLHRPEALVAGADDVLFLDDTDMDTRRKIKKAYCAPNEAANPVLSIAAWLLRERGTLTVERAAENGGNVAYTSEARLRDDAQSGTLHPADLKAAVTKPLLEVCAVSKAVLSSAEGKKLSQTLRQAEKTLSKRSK
As to the kind of experiment: Trypanosoma cruzi tyrosyl tRNA synthetase (TcYRS) _High Tyrosine SOP. Also: in the data most compounds retested in dose-response had high values. The settings on record: 30 µM. It counts as functional.

The target of assay [8] is T4, Tyrosyl-tRNA synthetase, putative (Trypanosoma cruzi (strain CL Brener)). As to the kind of experiment: Trypanosoma cruzi tyrosyl tRNA synthetase (TcYRS) SOP. It counts as functional. The conditions noted are these: 30 µM.
Assay [9] addresses Chromo domain-containing protein 1 (Saccharomyces cerevisiae (strain ATCC 204508 / S288c) (Baker's yeast)) (UniProt P32657). Nature of the assay: ScCHD-1 Enzyme Inhibition Assay. Also: in the data most compounds retested in dose-response had high values. It counts as functional. The settings on record: 30 µM.

Sialic acid-binding Ig-like lectin 9 (Homo sapiens), sequence (Q9Y336 whole entry): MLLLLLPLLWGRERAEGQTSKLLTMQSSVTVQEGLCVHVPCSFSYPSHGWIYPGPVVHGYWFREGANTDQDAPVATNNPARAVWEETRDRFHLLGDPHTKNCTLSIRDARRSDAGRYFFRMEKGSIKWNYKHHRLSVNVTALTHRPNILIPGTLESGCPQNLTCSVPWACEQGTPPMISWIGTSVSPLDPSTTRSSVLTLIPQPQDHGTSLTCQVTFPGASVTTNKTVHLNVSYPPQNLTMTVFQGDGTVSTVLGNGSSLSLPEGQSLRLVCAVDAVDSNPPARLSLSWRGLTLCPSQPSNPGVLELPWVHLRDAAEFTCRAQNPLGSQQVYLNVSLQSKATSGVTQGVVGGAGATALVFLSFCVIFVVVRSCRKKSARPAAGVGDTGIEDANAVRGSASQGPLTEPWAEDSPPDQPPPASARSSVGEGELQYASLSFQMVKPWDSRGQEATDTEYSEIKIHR
Protein translocase subunit SecA (Escherichia coli (strain K12)), sequence (P10408 whole entry): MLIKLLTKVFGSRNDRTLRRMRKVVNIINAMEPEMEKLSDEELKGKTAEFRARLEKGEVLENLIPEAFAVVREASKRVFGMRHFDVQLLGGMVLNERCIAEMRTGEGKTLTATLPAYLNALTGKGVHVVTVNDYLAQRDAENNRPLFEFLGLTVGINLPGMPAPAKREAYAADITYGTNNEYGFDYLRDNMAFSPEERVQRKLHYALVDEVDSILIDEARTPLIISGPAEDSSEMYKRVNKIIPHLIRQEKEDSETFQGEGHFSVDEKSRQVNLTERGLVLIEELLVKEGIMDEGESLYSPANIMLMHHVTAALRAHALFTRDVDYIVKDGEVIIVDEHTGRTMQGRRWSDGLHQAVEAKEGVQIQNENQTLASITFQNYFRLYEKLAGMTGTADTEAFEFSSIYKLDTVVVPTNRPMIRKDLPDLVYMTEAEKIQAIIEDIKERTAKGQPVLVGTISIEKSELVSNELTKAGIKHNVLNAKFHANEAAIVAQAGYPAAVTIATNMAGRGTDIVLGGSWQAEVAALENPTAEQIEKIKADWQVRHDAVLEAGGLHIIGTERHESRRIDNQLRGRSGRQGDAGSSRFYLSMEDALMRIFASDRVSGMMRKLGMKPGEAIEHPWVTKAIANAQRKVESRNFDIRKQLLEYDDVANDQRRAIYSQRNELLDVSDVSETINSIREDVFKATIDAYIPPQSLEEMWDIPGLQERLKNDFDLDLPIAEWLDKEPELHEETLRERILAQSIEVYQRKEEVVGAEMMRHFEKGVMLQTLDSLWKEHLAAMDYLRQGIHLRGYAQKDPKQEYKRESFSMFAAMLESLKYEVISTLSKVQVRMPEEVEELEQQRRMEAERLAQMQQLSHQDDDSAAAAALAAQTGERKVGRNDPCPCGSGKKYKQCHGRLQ
Chromo domain-containing protein 1 (Saccharomyces cerevisiae (strain ATCC 204508 / S288c) (Baker's yeast)), sequence (P32657 whole entry, the tested form may be a part): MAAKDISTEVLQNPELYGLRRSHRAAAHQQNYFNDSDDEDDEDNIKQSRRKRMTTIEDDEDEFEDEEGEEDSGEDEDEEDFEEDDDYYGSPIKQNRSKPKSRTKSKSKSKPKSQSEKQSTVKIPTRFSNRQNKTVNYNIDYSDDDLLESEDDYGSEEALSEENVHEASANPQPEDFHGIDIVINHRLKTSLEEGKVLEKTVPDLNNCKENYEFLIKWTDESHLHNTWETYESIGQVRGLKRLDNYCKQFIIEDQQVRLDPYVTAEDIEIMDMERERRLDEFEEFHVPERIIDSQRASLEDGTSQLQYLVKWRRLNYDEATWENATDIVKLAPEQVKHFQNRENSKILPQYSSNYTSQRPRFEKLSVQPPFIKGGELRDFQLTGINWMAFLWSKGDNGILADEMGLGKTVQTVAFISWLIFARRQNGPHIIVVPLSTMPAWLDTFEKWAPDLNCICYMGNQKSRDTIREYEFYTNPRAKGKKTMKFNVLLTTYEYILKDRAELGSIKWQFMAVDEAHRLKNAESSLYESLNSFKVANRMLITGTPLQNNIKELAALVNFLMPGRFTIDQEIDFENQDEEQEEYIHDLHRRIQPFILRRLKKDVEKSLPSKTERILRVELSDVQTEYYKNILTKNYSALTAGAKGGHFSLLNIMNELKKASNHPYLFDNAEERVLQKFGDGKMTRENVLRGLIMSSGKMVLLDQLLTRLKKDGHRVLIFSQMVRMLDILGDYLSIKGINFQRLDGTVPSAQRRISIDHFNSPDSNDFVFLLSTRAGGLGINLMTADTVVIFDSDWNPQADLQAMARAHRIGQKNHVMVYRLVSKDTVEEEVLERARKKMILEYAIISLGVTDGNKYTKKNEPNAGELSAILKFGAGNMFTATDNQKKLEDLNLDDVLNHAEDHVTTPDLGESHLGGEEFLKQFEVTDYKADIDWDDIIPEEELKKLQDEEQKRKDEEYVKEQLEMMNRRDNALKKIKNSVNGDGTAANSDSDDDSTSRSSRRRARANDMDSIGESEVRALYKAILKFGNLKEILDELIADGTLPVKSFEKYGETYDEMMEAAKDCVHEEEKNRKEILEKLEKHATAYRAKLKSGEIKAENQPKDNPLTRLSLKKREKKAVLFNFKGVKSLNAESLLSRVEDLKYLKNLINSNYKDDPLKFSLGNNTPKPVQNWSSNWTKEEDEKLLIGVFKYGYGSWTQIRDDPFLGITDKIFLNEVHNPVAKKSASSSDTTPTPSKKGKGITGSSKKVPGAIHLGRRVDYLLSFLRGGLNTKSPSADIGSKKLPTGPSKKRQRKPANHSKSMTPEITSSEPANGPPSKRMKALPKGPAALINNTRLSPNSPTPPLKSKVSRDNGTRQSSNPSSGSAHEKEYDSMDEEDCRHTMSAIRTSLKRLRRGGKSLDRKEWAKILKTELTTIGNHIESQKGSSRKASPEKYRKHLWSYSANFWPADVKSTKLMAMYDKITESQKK

With `COc1ccc(NC(=O)CCc2c(C)nc3cc(O)nn3c2C)cn1`, the Percent Effect in assay [1] is -3.54%; in [2], 0%; in assay [3] it was -317%; in [4], 9.4%; with Trypanosoma cruzi, 6.18%; in assay [5], 0.356%. The Percent Effect was 8.62% in [6]; 25.5% in the assay listed under Homo sapiens; 7.77% in assay [7]; 21.9% in [8]; -8.7% in assay [9].
Consider `COC(=O)C1CCN(C(=O)CN2CCN(c3cccc(C)c3)CC2)CC1`, for which the Percent Effect in [1] is -1.93%; in assay [2] it was 2.74%; in assay [3], 1.05%; in assay [4], 3.16%; in the assay on Trypanosoma cruzi it was -7.54%; in assay [5] it was -1.6%. Moreover, the Percent Effect in assay [6] is 8.65%; in the assay filed under Homo sapiens, 0.408%; in [7] it was 5.21%; in assay [8], 16.1%; in assay [9], -1.41%.
In the case of `NS(=O)(=O)CCNC(=O)C1(c2ccc(Br)cc2)CC1`, the Percent Effect was 2.05% in [1]; 7.79% in [2]; -1.42% in assay [3]; 6.68% in [4]; 4.23% in the assay with Trypanosoma cruzi; -13.8% in assay [5]. Also, the Percent Effect in assay [6] was 13%; in the assay listed under Homo sapiens, -0.291%; in [7], 2.15%; in [8], 16.1%; in assay [9], -2.63%.
On to `COc1ccc(NC(=O)Cn2nc(C)ccc2=O)cc1OC`, for which the Percent Effect in [1] is -3.84%; in assay [2], -1.33%; in assay [3], 2.94%; in assay [4] it was 4.69%; in the assay with Trypanosoma cruzi, -0.786%; in [5], -5.46%. For the same compound, the Percent Effect in assay [6] was 7.39%; in the assay filed under Homo sapiens it was -3.33%; in assay [7] it was 3.17%; in assay [8], 5.13%; in [9] it was 0.459%.
`CN1CCN(c2ncccc2CNc2ncccc2C#N)CC1`: the Percent Effect was -5.21% in assay [1]; 8.11% in [2]; -1.66% in assay [3]; 20.8% in [4]; -2.44% in the assay on Trypanosoma cruzi; 3.72% in assay [5]. Moreover, the Percent Effect in assay [6] is 3.86%; in the assay filed under Homo sapiens, -10.1%; in assay [7], 4.3%; in assay [8], 13.6%; in [9], -4.55%.
With `CN(C)c1cncc(C2CCN(C(=O)CO)CC2)n1`, the Percent Effect was -3.4% in assay [1]; 6.76% in assay [2]; 7.38% in assay [3]; 5.95% in assay [4]; 0.198% in the assay with Trypanosoma cruzi; 2.55% in [5]. In addition, the Percent Effect in assay [6] is 10.8%; in the assay listed under Homo sapiens it was 22%; in [7] it was 4.3%; in [8], 9.09%; in assay [9] it was -10.6%.
For the compound `CC1CCCN(Cc2coc(-c3cccc(F)c3)n2)C1` (stereo unspecified), the Percent Effect in assay [1] is -5.97%; in [2], 2.6%; in [3] it was 8.2%; in assay [4], 7.31%; in the assay on Trypanosoma cruzi, 1.31%; in [5], 2.49%. Also, the Percent Effect in [6] is -0.507%; in the assay filed under Homo sapiens, 3.77%; in assay [7], 5.83%; in [8] it was 2.44%; in assay [9] it was 0.197%.
Consider `Cn1ccc(C(=O)N2CCN(CCc3ccccc3)CC2)cc1=O`, for which the Percent Effect was -5.05% in [1]; 11.4% in assay [2]; 1.25% in assay [3]; -2.05% in assay [4]; -1.74% in the assay on Trypanosoma cruzi; 3.23% in assay [5]. The Percent Effect in assay [6] is 13%; in the assay filed under Homo sapiens it was 6.37%; in assay [7] it was 12.5%; in assay [8], 17.7%; in assay [9], -7.93%.
Turning to `CC1CCN(CCNC(=O)c2cncnc2C(C)C)CC1`, the Percent Effect in [1] is 0.314%; in assay [2] it was 4.17%; in assay [3] it was -2.65%; in assay [4], -7.34%; with Trypanosoma cruzi it was -5.34%; in assay [5], 2.21%. The Percent Effect in assay [6] is 11.1%; in the assay filed under Homo sapiens, 0.616%; in assay [7], 1.05%; in assay [8] it was 5.13%; in [9], -2.34%.
For the compound `COCCCNC(=O)CN(C)C(=O)c1cc(C)ccc1O`, the Percent Effect was -3.14% in assay [1]; 16.2% in assay [2]; -6.15% in assay [3]; -4.94% in assay [4]; -5.48% with Trypanosoma cruzi; -0.924% in assay [5]. The Percent Effect was 7% in [6]; -3.62% in the assay filed under Homo sapiens; 3.96% in [7]; 15.8% in [8]; -7.89% in assay [9].
With `COc1cc(CN(C)C(=O)Nc2cc(C)on2)ccc1SC`, the Percent Effect was -9.88% in assay [1]; 5.41% in assay [2]; -3.24% in assay [3]; 0.0571% in [4]; -2.73% with Trypanosoma cruzi; -24.2% in [5]. The Percent Effect in assay [6] was 21.6%; in the assay listed under Homo sapiens, 6.33%; in [7], 9.9%; in assay [8], 1.22%; in assay [9] it was -2.37%.
